Among the test systems are NCI-H23 lung; NCI-H226 lung; NCI-H322M lung; HOP-62 NSCLC; NCI-H460 lung; HOP-92 NSCLC; NCI-H522 lung; A549/ATCC NSCLC; 786-0 renal; COLO 205 colon; DU-145 prostate; K-562 leukemia; MALME-3M melanoma; MDA-MB-231 breast; RXF 393 renal; SF-268 CNS; SF-295 CNS; SF-539 CNS; UACC-257 melanoma; M14 melanoma.
Assay in all cases: NCI-60 one-dose screen, 48 h (100 = growth as untreated, 0 = no growth, -100 = all killed)
Holding throughout (settings): 10 µM unless noted

About 83,000 compounds went through this panel and 20% of them were active in at least one assay; those are over-represented in the sample as a whole.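 How to read the values: 0–100, growth inhibition (40 = 60% inhibited); 0, no net growth; -100 to 0, cell death (-40 = 40% of starting cells died; -100 = all dead).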 Values without a mark were called inactive. Active and inactive are the calls of the source. How the source made its calls: active means growth percent below 10; inactive means the rest.

As for `CC(=O)OC[C@H]1OC(Sc2sc(C(=O)c3ccc(Br)cc3)c(N)c2-c2nc3ccccc3s2)[C@H](OC(C)=O)[C@@H](OC(C)=O)[C@H]1OC(C)=O` (stereo not given in full), the growth is 88.4% with NCI-H23 lung; 65.6% with NCI-H226 lung; 91.8% with NCI-H322M lung; 91.1% in the assay with HOP-62 NSCLC; 107% in the assay on NCI-H460 lung; 98.3% with HOP-92 NSCLC. The growth was 94.1% with NCI-H522 lung; 92.2% with A549/ATCC NSCLC; 94.4% with 786-0 renal; 108% in the assay with COLO 205 colon; 110% in the assay with DU-145 prostate; 92.2% in the assay on K-562 leukemia. Moreover, the growth in the assay on MALME-3M melanoma was 98.1%; in the assay with MDA-MB-231 breast, 80.6%; in the assay on RXF 393 renal, 115%; in the assay with SF-268 CNS, 93%; in the assay with SF-295 CNS it was 97.1%; with SF-539 CNS, 95.2%. Also, the growth was 104% in the assay on UACC-257 melanoma and 96.1% in the assay with M14 melanoma.
For `NCCOc1ncccc1/C=C1\c2ccccc2-c2ccc(C(F)F)cc21`, the growth in the assay with NCI-H23 lung was 42.3%; with NCI-H226 lung, 61.8%; in the assay on NCI-H322M lung, 98.8%; with HOP-62 NSCLC it was 39.9%; in the assay with NCI-H460 lung it was 9.8% (active); in the assay on HOP-92 NSCLC, 49.6%. Moreover, the growth with NCI-H522 lung is 79%; in the assay with A549/ATCC NSCLC, 20.9%; with 786-0 renal, 56.4%; in the assay on COLO 205 colon, 48.9%; with DU-145 prostate, 13.1%; in the assay with K-562 leukemia, 16.5%. The growth was 61.6% with MALME-3M melanoma; 35.3% in the assay on MDA-MB-231 breast; 61.5% in the assay with RXF 393 renal; 54.3% in the assay on SF-268 CNS; 53.7% in the assay on SF-295 CNS; 49.3% in the assay on SF-539 CNS. Also, the growth in the assay with UACC-257 melanoma was 102%; in the assay with M14 melanoma, 64.5%.
Take `COc1cc2cc(Oc3ccc(NC(=O)Nc4cc(C(F)(F)F)cc(C(F)(F)F)c4)cc3)c(C)nc2cc1OCCN1CCOCC1`: the growth with NCI-H23 lung was 7.96% (active); in the assay with NCI-H226 lung it was 40.2%; with NCI-H322M lung, 49.5%; in the assay on HOP-62 NSCLC, 28.8%; in the assay with NCI-H460 lung, 9.99% (active); with HOP-92 NSCLC it was -14.2% (active). Besides, the growth in the assay with NCI-H522 lung was 15%; in the assay with A549/ATCC NSCLC, 11.8%; with 786-0 renal, 30.9%; with COLO 205 colon it was -22.9% (active); in the assay on DU-145 prostate, 24.9%; in the assay with K-562 leukemia, 6.68% (active). Moreover, the growth is 28.1% in the assay on MALME-3M melanoma; 1.49% (active) in the assay on MDA-MB-231 breast; 26% in the assay on RXF 393 renal; 27.8% in the assay on SF-268 CNS; 7.59% (active) with SF-295 CNS; 38.5% in the assay on SF-539 CNS. Moreover, the results for the growth with UACC-257 melanoma and in the assay with M14 melanoma were 7.28% (active) and 17.6%, respectively.
As to `NC1=C(c2nn[nH]n2)C(c2ccccc2Cl)c2ccc3ccccc3c2O1` (stereo not given), the growth is 76.3% in the assay on NCI-H23 lung; 76.8% with NCI-H226 lung; 89.9% in the assay on NCI-H322M lung; 66.5% in the assay on HOP-62 NSCLC; 87.5% with NCI-H460 lung; 69.7% in the assay with HOP-92 NSCLC. The growth with NCI-H522 lung is 35.5%; in the assay with A549/ATCC NSCLC, 83.3%; in the assay on 786-0 renal, 82.7%; in the assay with COLO 205 colon it was 86.8%; in the assay with DU-145 prostate, 93.4%; with K-562 leukemia, 22.6%. For the same compound, the growth in the assay on MALME-3M melanoma is 64%; in the assay with MDA-MB-231 breast, 63.7%; with RXF 393 renal, 79.3%; in the assay with SF-268 CNS, 73.2%; in the assay with SF-295 CNS, 88.9%; in the assay with SF-539 CNS it was 79.2%. Besides, the growth was 84.7% in the assay with UACC-257 melanoma and 61.3% in the assay with M14 melanoma.
As for `CCCCNC(=O)Oc1ccc(/C(=C(\C)c2ccc(Cl)cc2)c2ccc(OCCN(CC)CC)cc2)cc1`, the growth with NCI-H23 lung was 85.6%; in the assay on NCI-H226 lung, 103%; in the assay with NCI-H322M lung it was 87.9%; with HOP-62 NSCLC, 74.3%; in the assay on NCI-H460 lung it was 72.6%; in the assay on HOP-92 NSCLC, 67.2%. The growth with NCI-H522 lung was 98.4%; in the assay on A549/ATCC NSCLC it was 61.6%; in the assay with 786-0 renal it was 59.2%; in the assay with COLO 205 colon, 63.3%; in the assay with DU-145 prostate, 81.7%; in the assay with K-562 leukemia, 8.22% (active). The growth is 65.1% with MALME-3M melanoma; 70.2% in the assay on MDA-MB-231 breast; 79.4% in the assay on RXF 393 renal; 65.5% in the assay with SF-268 CNS; 85.2% with SF-295 CNS; 71.7% with SF-539 CNS. The figures for the growth in the assay on UACC-257 melanoma and in the assay with M14 melanoma were -1.69% (active) and 22.6%, respectively.
In the case of `COc1cccc(-c2nc(-c3ccc(NC(=O)OC(C)C)cc3)[nH]c2-c2ccnc(Br)c2)c1`, the growth in the assay with NCI-H23 lung is 15.7%; with NCI-H226 lung, 31.2%; in the assay on NCI-H322M lung it was 35.4%; in the assay on HOP-62 NSCLC, 22.7%; in the assay with NCI-H460 lung it was 16.7%; with HOP-92 NSCLC, 40.7%. The growth in the assay on NCI-H522 lung is 26.8%; in the assay with A549/ATCC NSCLC, 29%; in the assay on 786-0 renal it was 0.518% (active); in the assay with COLO 205 colon it was 25.7%; in the assay on DU-145 prostate, 36%; in the assay on K-562 leukemia it was 6.01% (active). Further, the growth in the assay with MALME-3M melanoma is 21.8%; with MDA-MB-231 breast, 37.3%; in the assay with RXF 393 renal it was -33.9% (active); in the assay with SF-268 CNS it was 40.5%; in the assay on SF-295 CNS it was -35.6% (active); with SF-539 CNS, 10.5%. In addition, the growth with UACC-257 melanoma is 45.3%; in the assay on M14 melanoma, 29.9%.

Values taken from PubChem BioAssay (NCI).
